Results on 28 compounds are retold here after PubChem BioAssay AID588689 (Southern Research Specialized Biocontainment Screening …, 2011).

Molecules are shown by their SMILES. The whole screen tested about 340,000 compounds, of which about 1,000 (0.29%) were called active. A selection follows. Results with a measured potency or affinity are listed apart. Unmarked numbers belong to inactive results. Cut-off read from the data, not from the text of the source: inconclusive = inhibition above about 29% without an active follow-up result; inactive = below that.

For this experiment, the target named is Genome polyprotein (Dengue virus type 2 (strain 16681-PDK53)) (UniProt P29991). The experiment can be described thus: Dengue-2 NS5 methyltransferase inhibitors, primary screen, biochemical, confirmation dose response (AID 588689). To be noted: Dengue-2 NS5 methyltransferase capping enzyme assay, at 25 µM, stronger effect = higher value.
For `CC1CCCN(S(=O)(=O)c2ccc3[nH]c(=O)cc(C(=O)NCCCN4CCCCCC4)c3c2)C1` (stereo not drawn), the inhibition is -5.49%. With `Cc1cccc(N2C(=O)c3ccc(Br)cc3C2=O)n1`, the inhibition is -2.38%. As for `COC1=C(N)C(=O)c2nc(C)ccc2C1=O`, the inhibition is 12.3%.

In the case of `O=C1c2cccnc2-c2ncccc21`, the inhibition is 5.95%. Take `NC1=C(Br)C(=O)c2ncccc2C1=O`: the inhibition is 20.2%. For the compound `O=C(OCC(=O)N1CCOCC1)c1ccc[nH]c1=O`, the inhibition was -3.24%. With `CCN(Cc1ccccc1)C(=O)CCNS(=O)(=O)c1cc(Br)cnc1N`, the inhibition was 2.62%. With `CC1CCN(c2nc3ccc(C(=O)N4CCN(Cc5ccc6c(c5)OCO6)CC4)cc3s2)CC1` the figure was -4.17%; with `COc1ccc2nc(N3CCCC3)c(C#N)cc2c1`, 12.8%. With `COc1ccc2nc(N3CCC(C)CC3)c(C#N)cc2c1` the figure was 14.4%. On to `CC(=O)Nc1ccc(NC(=O)C(C)OC(=O)CCC2CCCCC2)cc1` (stereo not drawn), for which the inhibition is 0.32%. With `CCN(C(=O)COC(=O)/C=C/c1ccc(Cl)c(Cl)c1)c1c(N)n(Cc2ccccc2)c(=O)[nH]c1=O` the figure was 2.22%.

In the case of `COc1ccccc1OCCCCNC(C)(C)C`, the inhibition is -1.39%. For the compound `O=C(Nc1ccc(S(=O)(=O)Nc2ncccn2)cc1)c1ccc(Br)o1`, the inhibition is -3.89%.

As for `CC1(C)Cc2c(C#N)c(N)sc(=S)c2CO1`, the inhibition was 4.14%. Consider `N#Cc1c(N)sc2c1CCCCCC2`, for which the inhibition is -3.42%.

With `COc1cc2c(cc1OC)C(c1ccccc1F)NCC2` (stereo not drawn), the inhibition is -3.4%. Take `O=C(CN1CCC(NC(=O)c2ccccc2Cl)CC1)NCc1ccccc1`: the inhibition is -1.62%.

As for `COc1ccc(CNC(=O)C(C)N2CCN(S(=O)(=O)c3ccccc3F)CC2)cc1` (stereo not drawn), the inhibition was -2.2%. Regarding `COc1ccc(/C=C2/C(=O)ON=C2c2ccccc2)cc1OC`, the inhibition is -17.6%. As for `CCCOc1ccc(/C=C2/C(=O)ON=C2C)cc1Cl`, the inhibition was 12.4%.

As for `CCOc1cc(/C=C2\C(=O)ON=C2C)ccc1OCc1ccccc1`, the inhibition was -8.01%. In the case of `C=CCOc1ccc(/C=C2/C(=O)ON=C2C)cc1OC`, the inhibition is 28.1%.

For `CCOc1cc(/C=C2/C(=O)ON=C2C)ccc1OCc1ccc(F)cc1`, the inhibition was 24.8%.

For the compound `COc1cc(/C=C2/C(=O)ON=C2c2ccccc2)ccc1O`, the inhibition was -8.45%.

Take `CCOc1cc(/C=C2/C(=O)ON=C2C)ccc1O`: the inhibition is -24.5%. In the case of `CCOc1ccc(Cl)cc1/C=C1/C(=O)ON=C1C`, the inhibition is 20.2%. Turning to `NC(=O)c1ccc(NC(=O)c2cccc(Oc3ccccc3)c2)cc1`, the inhibition was -7.28%.

As usually defined, the inhibition is the change of the read-out against control, counted positive when it falls.
